# Experimental data published in PubChem BioAssay AID624351 (Southern Research Specialized Biocontainment Screening …, 2012).
# About 1,400 (58%) of roughly 2,400 compounds were called active. So high a share suggests a set chosen from earlier hits. The list shows a part of the results. Unmarked numbers belong to inactive results.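 The calls were made as follows: active = inhibition of 30% or more at any tested dose; inconclusive = primary hits over the limit that were never retested; inactive = the rest.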
# Assay: ADP Hunter readout inhibition without MgcRacGAP – biochemical, coupled enzyme counter-screen, artefact control for MgcRacGAP inhibitor project, dose response (AID 624351);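 also: signal is the ADP detection kit reading of free GDP without any GAP enzyme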;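 as to inhibition: 0% = median positive control wells and 100% = median negative control wells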
# Details: fluorescence, no MgcRacGAP; series mostly up to 80 µM
SMILES,IC50,inhibition
CCN(CC)c1ccc(NC(=O)c2ccc3c(c2)OCO3)cc1,66.8 µM (active),–
O=C1CSC(=S)N1Nc1ccccc1,68 µM (active),–
CCS(=O)(=O)c1cc([N+](=O)[O-])c(Sc2ccccc2N)s1,inactive,–
O=c1c2ccccc2sn1-c1ccc(F)cc1,inactive,–
CSc1nc(C)c2c(n1)N(c1ccc(O)cc1)CC2,16.2 µM (active),–
CCc1ccc(OCCOCCN2CCN(C)CC2)cc1,inactive,–
COc1ccc(-c2ccc(CCC(=O)O)n2-c2ccc(O)cc2)cc1,inactive,–
CN(C)c1ccc(NC(=O)CCN2C(=O)c3cccc([N+](=O)[O-])c3C2=O)cc1,72.7 µM (active),–
O=C1CCCC(O)=C1C=Nc1ccc(O)cc1,18.6 µM (active),–
O=C1c2c([N+](=O)[O-])cc([N+](=O)[O-])cc2S(=O)N1Cc1ccccc1 (stereo not drawn),inactive,–
COc1cc(/C=N/NC(=O)C(=O)NCC2CCCO2)ccc1O (stereo not drawn),31.2 µM (active),–
CC1CN(CCCCOc2ccc(Cl)c3ccccc23)CC(C)O1 (stereo not drawn),inactive,–
Cc1cc(/C=N/Nc2ccc([N+](=O)[O-])cn2)c(C)n1-c1ccc(C(=O)O)cc1,inactive,–
Cc1ccn2c(NC3CCCC3)c(-c3ccncc3)nc2c1,49 µM (active),–
Cc1ccnc(Nc2nc(-c3ccc(O)c(O)c3)cs2)c1,61 µM (active),–
Cc1[nH]c2ccccc2c1/C=N\NC(=O)CNc1ccc2c(c1)OCO2,inactive,–
Oc1ccc(Cl)cc1N=Cc1sc2ccccc2c1Cl,21.4 µM (active),–
Fc1ccccc1Nc1n[nH]c(=S)s1,47.7 µM (active),–
Oc1ccc(/C=N/NC(=S)Nc2cccnc2)c(O)c1,37.9 µM (active),–
Cc1cccc(C)c1OCCCCN1CCNCC1,inactive,–
N#CC1=C(N)NC(=S)C(C(N)=O)C1c1ccc([N+](=O)[O-])cc1 (stereo not drawn),inactive,–
Cc1cc(NC(=O)c2sc3ccccc3c2O)no1,74.8 µM (active),–
COC(=O)CC1SC(=O)NC1=Nc1ccc(O)cc1 (stereo not drawn),60.2 µM (active),–
CCOc1ccc(CNC2CCCc3ccccc32)cc1 (stereo not drawn),inactive,–
CN(C)c1ccc(NC(=O)CN2C(=O)c3ccccc3C2=O)cc1,83.9 µM (active),–
CCN(CC)c1ccc(NC(=O)Nc2ccccc2)cc1,53.3 µM (active),–
CN(C)CCCNCC(=O)c1c(-c2ccccc2)n(C)c2ccccc12,–,-1.7% [at 10 µM]
COc1cc(CNc2ccc3[nH]c(=O)[nH]c3c2)ccc1OCc1c(F)cccc1Cl,inactive,–
